Test results reported in PubChem BioAssay (EPA / NIEHS).
The source made the active and inactive calls. Rule for the calls: active = hit-call score of the fitted dose curve at least 0.9, where 1 is the maximum; inactive = score below 0.9.

What was measured:
[1] = target: Paired box protein Pax-6 (Homo sapiens) (UniProt P26367); experiment: ATG_Pax6_CIS: Attagene CIS-FACTORIAL HepG2 Assay for human Paired Box 6 (PAX6) (AID 2282956); conditions: HepG2 CIS-FACTORIAL PAX6 reporter transcription, RNA readout; actives raise or lower the signal
Paired box protein Pax-6 (Homo sapiens), sequence (P26367 whole entry, looked up): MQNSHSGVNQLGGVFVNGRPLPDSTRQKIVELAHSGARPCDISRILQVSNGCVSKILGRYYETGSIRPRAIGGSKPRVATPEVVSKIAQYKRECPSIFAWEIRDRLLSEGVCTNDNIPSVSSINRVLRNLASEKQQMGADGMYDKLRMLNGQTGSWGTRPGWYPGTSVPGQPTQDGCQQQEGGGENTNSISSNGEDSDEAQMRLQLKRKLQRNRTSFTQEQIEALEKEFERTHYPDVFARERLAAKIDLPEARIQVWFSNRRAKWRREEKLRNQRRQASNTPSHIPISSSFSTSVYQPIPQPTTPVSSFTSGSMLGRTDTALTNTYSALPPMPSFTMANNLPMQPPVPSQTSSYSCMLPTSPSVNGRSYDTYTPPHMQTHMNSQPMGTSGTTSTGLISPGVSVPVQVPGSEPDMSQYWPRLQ
Procedure, shortened: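 After twenty-four hours of chemical exposure, transfected HepG2 cells are harvested for RNA. Cis-promoter reporter transcripts are amplified, fluorescently labelled and sized by capillary electrophoresis, with gain and loss of signal scored against DMSO.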

[2] = ATG_PXRE_CIS: Attagene CIS-FACTORIAL HepG2 Assay for human Pregnane X Receptor Element (PXRE) (AID 2282957); conditions: HepG2 Attagene CIS-FACTORIAL PXRE reporter, mRNA; actives raise or lower the signal
Procedure, shortened: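 Transfect HepG2 with MRTUs (cis promoter elements); dose chemical, incubate 24 h; isolate RNA, RT with oligo(dT), PCR, 6-FAM label, HpaI cut, CE. Gain/loss fit vs DMSO.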

[3] = ATG_PPRE_CIS: Attagene CIS-FACTORIAL HepG2 Assay for human Peroxisome Proliferator-activated Response Element (PPRE) (AID 2282958); conditions: HepG2 PPRE cis-element reporter, Attagene transcription factor profiling; actives raise or lower the signal
Procedure, shortened: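 Multiplexed reporter transcription units under cis-regulatory promoters were transfected into HepG2 cells to capture endogenous factor activity. A 24 h incubation preceded RNA isolation and fluorescent RT-PCR fragment analysis.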

[4] = ATG_RORE_CIS: Attagene CIS-FACTORIAL HepG2 Assay for human RAR-related Orphan Receptor Element (RORE) (AID 2282959); conditions: HepG2 Attagene cis-factorial RORE reporter, mRNA; actives raise or lower the signal
Procedure, shortened: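 Fluorescence intensity of reporter-specific cDNA fragments, separated by capillary electrophoresis, gives the signal. Source: HepG2 liver cells transiently transfected with cis-element reporters and exposed 24 h; DMSO-normalized bidirectional fit.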

[5] = ATG_Sox_CIS: Attagene CIS-FACTORIAL HepG2 Assay for human SRY-box transcription factor (SOX) (AID 2282960); conditions: HepG2 Attagene cis-factorial SOX reporter, mRNA; actives raise or lower the signal
Procedure, shortened: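 After 24 h of chemical treatment, transfected HepG2 reporter cells are lysed for total RNA. Transcript levels come from RT-PCR with labelled primer extension and capillary electrophoresis, analysed bidirectionally versus DMSO.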

[6] = ATG_SREBP_CIS: Attagene CIS-FACTORIAL HepG2 Assay for human Sterol Regulatory Element Binding (SREBP) (AID 2282962); conditions: HepG2 Attagene cis-factorial SREBP reporter, mRNA; actives raise or lower the signal
Procedure, shortened: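 Twenty-four hours after chemical dosing of transfected HepG2 cultures, reporter RNA was converted to cDNA, amplified, end-labelled with 6-FAM and resolved by capillary electrophoresis. Responses were fitted relative to DMSO.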

[7] = target: Signal transducer and activator of transcription 3 (Homo sapiens) (UniProt P40763); experiment: ATG_STAT3_CIS: Attagene CIS-FACTORIAL HepG2 Assay for human Signal Transducer and Activator of Transcription 3 (STAT3) (AID 2282963); conditions: HepG2, Attagene cis-factorial STAT3 reporter transcription; actives raise or lower the signal
Signal transducer and activator of transcription 3 (Homo sapiens), sequence (P40763 whole entry, looked up): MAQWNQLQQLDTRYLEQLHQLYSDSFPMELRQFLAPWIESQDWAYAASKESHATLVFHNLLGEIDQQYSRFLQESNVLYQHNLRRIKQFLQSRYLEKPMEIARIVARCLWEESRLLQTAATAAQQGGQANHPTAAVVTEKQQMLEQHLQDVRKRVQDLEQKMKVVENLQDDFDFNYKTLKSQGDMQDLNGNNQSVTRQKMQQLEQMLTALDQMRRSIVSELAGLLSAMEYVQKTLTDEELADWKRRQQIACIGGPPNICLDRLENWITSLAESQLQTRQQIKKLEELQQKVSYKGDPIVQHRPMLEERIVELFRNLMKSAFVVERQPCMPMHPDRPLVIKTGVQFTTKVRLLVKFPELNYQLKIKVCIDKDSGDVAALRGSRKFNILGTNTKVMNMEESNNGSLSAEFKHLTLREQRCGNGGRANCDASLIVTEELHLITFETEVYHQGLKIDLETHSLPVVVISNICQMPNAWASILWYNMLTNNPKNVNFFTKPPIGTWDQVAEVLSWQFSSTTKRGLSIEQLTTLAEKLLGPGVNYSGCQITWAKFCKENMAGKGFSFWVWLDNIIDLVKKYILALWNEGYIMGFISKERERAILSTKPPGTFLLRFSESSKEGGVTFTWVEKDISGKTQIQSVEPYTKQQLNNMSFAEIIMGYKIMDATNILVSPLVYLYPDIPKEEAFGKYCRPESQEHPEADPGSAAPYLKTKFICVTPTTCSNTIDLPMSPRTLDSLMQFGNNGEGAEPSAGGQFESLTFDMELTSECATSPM
Procedure, shortened: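 HepG2 cells transiently transfected with multiple cis-element-driven reporter units report endogenous transcription factor activity. After 24 h compound exposure, reporter mRNA is measured by RT-PCR, 6-FAM labelling, HpaI digestion and capillary electrophoresis. Fitted bidirectionally versus DMSO.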

[8] = ATG_TA_CIS: Attagene CIS-FACTORIAL HepG2 Assay for human TA Basal Promoter (AID 2282964); conditions: HepG2 Attagene CIS-factorial TA basal promoter reporter; actives raise or lower the signal
Procedure, shortened: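 HepG2 cells transiently transfected with multiplexed cis-promoter reporter units, dosed 24 h. Reporter mRNA measured by RT-PCR, 6-FAM labelling, HpaI digestion and capillary electrophoresis; bidirectional fit versus DMSO baseline, serving as background control.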

[9] = ATG_TCF_b_cat_CIS: Attagene CIS-FACTORIAL HepG2 Assay for human T-Cell-Factor with beta-catenin (TCF/b-cat) (AID 2282965); conditions: HepG2 TCF/beta-catenin cis-reporter transcription, actives raise or lower the signal
Procedure, shortened: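 Cells of the HepG2 line carry transiently transfected reporter units whose promoters respond to endogenous factors. Twenty-four hours post-dosing, reporter mRNA induction is measured by fluorescent RT-PCR and capillary electrophoresis, with DMSO as baseline.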

[10] = target: Transcription factor Sp1 (Homo sapiens) (UniProt P08047); experiment: ATG_Sp1_CIS: Attagene CIS-FACTORIAL HepG2 Assay for human Specificity Protein 1 (Sp1) (AID 2282961); conditions: HepG2 Sp1 cis-reporter transcription, actives raise or lower the signal
Transcription factor Sp1 (Homo sapiens), sequence (P08047 whole entry, looked up): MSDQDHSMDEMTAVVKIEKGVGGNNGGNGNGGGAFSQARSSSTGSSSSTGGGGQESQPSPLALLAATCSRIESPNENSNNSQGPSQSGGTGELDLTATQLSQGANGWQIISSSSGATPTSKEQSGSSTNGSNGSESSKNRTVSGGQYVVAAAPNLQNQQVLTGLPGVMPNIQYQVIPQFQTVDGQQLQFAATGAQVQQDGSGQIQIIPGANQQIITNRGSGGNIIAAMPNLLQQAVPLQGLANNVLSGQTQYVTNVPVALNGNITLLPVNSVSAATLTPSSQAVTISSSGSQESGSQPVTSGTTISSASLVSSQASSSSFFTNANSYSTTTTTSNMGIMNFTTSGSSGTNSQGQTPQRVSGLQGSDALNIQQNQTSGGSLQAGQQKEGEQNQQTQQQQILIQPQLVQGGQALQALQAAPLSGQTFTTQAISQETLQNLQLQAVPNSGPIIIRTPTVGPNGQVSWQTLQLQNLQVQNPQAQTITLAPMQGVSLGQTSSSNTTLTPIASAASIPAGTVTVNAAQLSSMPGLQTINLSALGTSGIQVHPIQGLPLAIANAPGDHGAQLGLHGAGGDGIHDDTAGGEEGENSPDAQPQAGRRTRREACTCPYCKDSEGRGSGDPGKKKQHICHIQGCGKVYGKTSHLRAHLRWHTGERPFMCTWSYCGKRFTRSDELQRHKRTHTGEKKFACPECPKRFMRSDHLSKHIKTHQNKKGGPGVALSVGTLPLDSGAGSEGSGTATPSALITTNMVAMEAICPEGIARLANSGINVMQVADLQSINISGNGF
Procedure, shortened: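 Sp1-driven reporter mRNA, read as capillary electrophoresis fluorescence after RT-PCR, in transiently transfected HepG2 cells dosed for 24 h; signal change in either direction relative to DMSO.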

Measured: AC50

O=C1OC[C@H](Cc2cccc(O)c2)[C@H]1Cc1cccc(O)c1
active: [2] 5.12 µM
not listed: [10]
inactive: all other assays above

C=Cc1ccncc1
inactive: [7] | [8]
active: [1] 33.1 µM | [2] 33.1 µM | [3] 13.5 µM | [4] 10.2 µM | [5] 21.8 µM | [6] 17.1 µM | [9] 57 µM

CC(C)Nc1nc(N)nc(Cl)n1
not listed: [4] | [10]
inactive: all other assays above

N[C@@H](Cc1cc(I)c(Oc2cc(I)c(O)c(I)c2)c(I)c1)C(=O)O
inactive: [1] | [5] | [7] | [8]
active: [2] 6.42 µM | [3] 22.1 µM | [6] 22.7 µM

Cc1c(Cl)cccc1[N+](=O)[O-]
not listed: [10]
inactive: all other assays above

CC(C)(C)OC(=O)c1ccc(O)cc1
active: [4] 72.5 µM
not listed: [3] | [9]
inactive: all other assays above

CCC1(C)NC(=O)NC1=O (configuration not stated)
not listed: [4]
inactive: all other assays above

OC[C@H]1O[C@@H](Oc2ccc(O)cc2)[C@H](O)[C@@H](O)[C@@H]1O
not listed: [10]
inactive: all other assays above

COc1ccccc1[N+](=O)[O-]
active: [2] 71.7 µM
not listed: [3] | [8] | [9]
inactive: all other assays above

CC1CCC(C(C)C)C(O)C1 (configuration not stated)
not listed: [7] | [10]
inactive: all other assays above

CC1=C(Br)C(=O)C(Br)=C/C1=C(/c1ccccc1S(=O)(=O)O)c1cc(Br)c(O)c(Br)c1C
active: [2] 26.2 µM
not listed: [10]
inactive: all other assays above

O=C(CS)OCCOC(=O)CS
active: [2] 37.8 µM | [3] 19.7 µM
not listed: [10]
inactive: all other assays above

COc1ccccc1N=Nc1c(S(=O)(=O)O)cc2cc(S(=O)(=O)O)cc(NC(C)=O)c2c1O
active: [2] 25.7 µM
not listed: [3]
inactive: all other assays above

COS(=O)(=O)O
not listed: [3]
inactive: all other assays above

c1ccc(Oc2ccccc2)cc1
active: [2] 25.1 µM
not listed: [3]
inactive: all other assays above

CCCCCCCCSCCO
active: [2] 25 µM
not listed: [3]
inactive: all other assays above

OC[C@H]1O[C@@H]2O[C@H]3[C@H](O)[C@@H](O)[C@@H](O[C@H]4[C@H](O)[C@@H](O)[C@@H](O[C@H]5[C@H](O)[C@@H](O)[C@@H](O[C@H]6[C@H](O)[C@@H](O)[C@@H](O[C@H]7[C@H](O)[C@@H](O)[C@@H](O[C@H]8[C@H](O)[C@@H](O)[C@@H](O[C@H]9[C@H](O)[C@@H](O)[C@@H](O[C@H]1[C@H](O)[C@H]2O)O[C@@H]9CO)O[C@@H]8CO)O[C@@H]7CO)O[C@@H]6CO)O[C@@H]5CO)O[C@@H]4CO)O[C@@H]3CO
active: [2] 22.4 µM
not listed: [3]
inactive: all other assays above

C=C(C)CNCC
active: [2] 52.9 µM
not listed: [3]
inactive: all other assays above

O=C(O)COCC(=O)O
not listed: [3]
inactive: all other assays above

OCC#CCO
not listed: [3]
inactive: all other assays above

Cc1cc(CCC(=O)OCCOCCOCCOC(=O)CCc2cc(C)c(O)c(C(C)(C)C)c2)cc(C(C)(C)C)c1O
active: [2] 24.3 µM
not listed: [3]
inactive: all other assays above
